PubChem BioAssay (NCATS)
Unmarked numbers belong to inactive results. Calls come from the whole dose curve; as a rule, active = well fitted curve in the direction sought with a large enough effect; inconclusive = small, poorly fitted or top-dose-only effect, or another doubt; inactive = no such curve, though single readings can be large; an effect the other way counts as inactive or inconclusive. Results filed as inconclusive are left out.

molecular target: Methanococcus maripaludis chaperonin (MmCpn) (UniProt Q6LX38); experiment: High-Throughput Screening for Modulators of Cytosolic Chaperonin Activity: MmCpn Primary Screen (AID 488978); conditions: Purified MmCpn ATPase activity, ADP HTRF detection, 10 min; series mostly up to 76.9 µM; activity change, negative = inhibition: at the top concentration;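 note: 50 nM MmCpn enzyme hydrolysing 30 µM ATP at 37 °C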
Sequence (Q6LX38 1-543): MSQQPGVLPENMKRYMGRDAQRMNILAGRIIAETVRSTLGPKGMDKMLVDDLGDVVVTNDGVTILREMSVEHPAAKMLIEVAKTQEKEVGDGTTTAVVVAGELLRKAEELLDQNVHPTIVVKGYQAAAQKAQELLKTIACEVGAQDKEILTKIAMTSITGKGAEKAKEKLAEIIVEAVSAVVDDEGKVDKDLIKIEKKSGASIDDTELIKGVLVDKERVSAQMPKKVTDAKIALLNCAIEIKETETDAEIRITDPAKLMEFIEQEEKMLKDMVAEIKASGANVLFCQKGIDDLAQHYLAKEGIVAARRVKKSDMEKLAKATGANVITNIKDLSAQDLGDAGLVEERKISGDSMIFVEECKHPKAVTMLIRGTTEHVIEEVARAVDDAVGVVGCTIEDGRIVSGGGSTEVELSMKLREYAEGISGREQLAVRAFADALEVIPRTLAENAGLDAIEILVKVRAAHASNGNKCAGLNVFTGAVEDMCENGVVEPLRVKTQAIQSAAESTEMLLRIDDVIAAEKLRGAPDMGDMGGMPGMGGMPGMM
How it was run: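 ADP formation read by HTRF Transcreener, 665/590 nm emission after 320 nm excitation. Enzyme: archaeal chaperonin at 50 nM final; substrate ATP 30 uM final; 10 min, 37C, after 5 min compound preincubation at RT.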
Note: 0% is about no effect.

Row | SMILES | activity change, negative = inhibition
1 | CCN1CCCC1CNC(=O)c1cc(S(N)(=O)=O)ccc1OC (configuration not stated) | 0.166%
2 | CC1CC2C3CCC4=CC(=O)C=C[C@]4(C)[C@@]3(F)[C@@H](O)C[C@]2(C)[C@@]1(O)C(=O)CO (some centres not stated) | 1.12%
3 | O=C(O)C1CCCN(CCC=C(c2ccccc2)c2ccccc2)C1 (configuration not stated) | 2.34%
4 | CCN(CC)CC#CCOC(=O)C(O)(c1ccccc1)C1CCCCC1 (configuration not stated) | 0.652%
5 | OCc1ccc(-c2nn(Cc3ccccc3)c3ccccc23)o1 | -3.6%
6 | CC(=O)[C@H]1CC[C@H]2[C@@H]3CCC4=CC(=O)CC[C@]4(C)[C@H]3CC[C@]12C | -0.525%
7 | CCCCS(=N)(=O)CCC(N)C(=O)O (configuration not stated) | -0.305%
8 | CC1=C(C(=O)O)N2C(=O)[C@@H](NC(=O)C(N)c3ccccc3)[C@H]2SC1 (some centres not stated) | 0.415%
9 | NC(=O)c1cccc(N)c1 | 1.56%
10 | Nc1nc(N)c2nc(CNc3ccc(C(=O)NC(CCC(=O)O)C(=O)O)cc3)cnc2n1 (configuration not stated) | -3.86%
11 | COc1cc2nc(N3CCCN(C)CC3)nc(NC3CCN(Cc4ccccc4)CC3)c2cc1OC | -3.68%
12 | N[C@@H](Cc1ccc(O)c(O)c1)C(=O)O | 1.11%
13 | CC(C)NCC(O)c1ccc(NS(C)(=O)=O)cc1 (configuration not stated) | 0.181%
14 | COc1cc2ncnc(Nc3cccc(Cl)c3)c2cc1OC | -3.2%
15 | NC(=O)c1ccc2[nH]ccc2c1 | 2.57%
16 | CCN(CC)CCn1c(=O)c(Cc2ccc(OC)cc2)nc2ccccc21 | -1.28%

molecular target: Transient receptor potential cation channel subfamily V member 1 (Homo sapiens) (UniProt Q8NER1); experiment: HTS Assay for Compounds that Act as Enhancers of the Vanilloid Receptor 1 (AID 488979); conditions: TRPV1-expressing cells, enhancer of channel activity, stimulated with capsaicin at EC20; series mostly up to 41.7 µM; activity change, positive = enhancement: at the top concentration
Sequence (Q8NER1 whole entry, looked up): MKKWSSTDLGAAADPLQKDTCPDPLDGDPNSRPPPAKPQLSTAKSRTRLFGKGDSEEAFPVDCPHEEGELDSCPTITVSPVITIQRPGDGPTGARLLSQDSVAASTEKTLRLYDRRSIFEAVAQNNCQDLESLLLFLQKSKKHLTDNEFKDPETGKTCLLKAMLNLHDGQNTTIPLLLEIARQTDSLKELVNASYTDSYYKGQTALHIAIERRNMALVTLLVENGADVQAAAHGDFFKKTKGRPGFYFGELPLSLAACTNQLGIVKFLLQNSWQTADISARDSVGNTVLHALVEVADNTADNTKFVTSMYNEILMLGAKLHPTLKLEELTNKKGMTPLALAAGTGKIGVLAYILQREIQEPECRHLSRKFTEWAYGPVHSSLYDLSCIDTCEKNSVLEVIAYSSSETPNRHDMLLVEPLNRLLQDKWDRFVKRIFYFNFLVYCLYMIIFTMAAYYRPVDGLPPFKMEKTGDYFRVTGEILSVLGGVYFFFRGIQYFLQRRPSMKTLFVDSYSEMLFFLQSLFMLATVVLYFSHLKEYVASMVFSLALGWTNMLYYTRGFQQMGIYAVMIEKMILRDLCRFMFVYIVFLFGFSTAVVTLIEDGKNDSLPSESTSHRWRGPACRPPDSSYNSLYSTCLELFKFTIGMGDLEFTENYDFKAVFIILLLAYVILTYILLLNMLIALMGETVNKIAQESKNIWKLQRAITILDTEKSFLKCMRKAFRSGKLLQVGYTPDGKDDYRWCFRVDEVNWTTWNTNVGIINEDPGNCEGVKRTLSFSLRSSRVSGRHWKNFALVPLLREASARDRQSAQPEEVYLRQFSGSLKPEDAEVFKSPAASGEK
How it was run: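 Calcium influx kinetics via Fluo-8 (480/520 nm) in TRPV1-expressing cells, 2000/well cultured overnight at 35.5C. Compound-alone read 3 min (agonist phase), followed by EC20 capsaicin challenge for 2 min (enhancer phase).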

Row | SMILES | activity change, positive = enhancement
17 | Cc1ccc(S(=O)(=O)N[C@@H](Cc2ccccc2)C(=O)CCl)cc1 | 11.1%
18 | CCN1CCCC1CNC(=O)c1cc(S(N)(=O)=O)ccc1OC (configuration not stated) | -8.97%
19 | O=C(O)C1CCCN(CCC=C(c2ccccc2)c2ccccc2)C1 (configuration not stated) | 1.71%
20 | CCN(CC)CC#CCOC(=O)C(O)(c1ccccc1)C1CCCCC1 (configuration not stated) | -11%
21 | OCc1ccc(-c2nn(Cc3ccccc3)c3ccccc23)o1 | 16.4%
22 | CC(=O)[C@H]1CC[C@H]2[C@@H]3CCC4=CC(=O)CC[C@]4(C)[C@H]3CC[C@]12C | -3.59%
23 | CCCCS(=N)(=O)CCC(N)C(=O)O (configuration not stated) | 4.34%
24 | CC1=C(C(=O)O)N2C(=O)[C@@H](NC(=O)C(N)c3ccccc3)[C@H]2SC1 (some centres not stated) | 7.15%
25 | NC(=O)c1cccc(N)c1 | 2.74%
26 | Nc1nc(N)c2nc(CNc3ccc(C(=O)NC(CCC(=O)O)C(=O)O)cc3)cnc2n1 (configuration not stated) | -3.99%
27 | CC(C)(C)NC(=O)[C@H]1CC[C@H]2[C@@H]3CC[C@H]4NC(=O)C=C[C@]4(C)[C@H]3CC[C@]12C | -4.57%
28 | CC(C)NCC(O)c1ccc(NS(C)(=O)=O)cc1 (configuration not stated) | 4.44%
29 | COc1cc2ncnc(Nc3cccc(Cl)c3)c2cc1OC | -8.87%

molecular target: Thyrotropin receptor (Homo sapiens) (UniProt P16473); experiment: qHTS Assay for Antagonists of the Thyroid Stimulating Hormone Receptor (AID 488980); conditions: TSHR-expressing cells, cAMP antagonist read-out; series mostly up to 57.5 µM; activity, negative = inhibition: at the top concentration
Sequence (P16473 whole entry, looked up): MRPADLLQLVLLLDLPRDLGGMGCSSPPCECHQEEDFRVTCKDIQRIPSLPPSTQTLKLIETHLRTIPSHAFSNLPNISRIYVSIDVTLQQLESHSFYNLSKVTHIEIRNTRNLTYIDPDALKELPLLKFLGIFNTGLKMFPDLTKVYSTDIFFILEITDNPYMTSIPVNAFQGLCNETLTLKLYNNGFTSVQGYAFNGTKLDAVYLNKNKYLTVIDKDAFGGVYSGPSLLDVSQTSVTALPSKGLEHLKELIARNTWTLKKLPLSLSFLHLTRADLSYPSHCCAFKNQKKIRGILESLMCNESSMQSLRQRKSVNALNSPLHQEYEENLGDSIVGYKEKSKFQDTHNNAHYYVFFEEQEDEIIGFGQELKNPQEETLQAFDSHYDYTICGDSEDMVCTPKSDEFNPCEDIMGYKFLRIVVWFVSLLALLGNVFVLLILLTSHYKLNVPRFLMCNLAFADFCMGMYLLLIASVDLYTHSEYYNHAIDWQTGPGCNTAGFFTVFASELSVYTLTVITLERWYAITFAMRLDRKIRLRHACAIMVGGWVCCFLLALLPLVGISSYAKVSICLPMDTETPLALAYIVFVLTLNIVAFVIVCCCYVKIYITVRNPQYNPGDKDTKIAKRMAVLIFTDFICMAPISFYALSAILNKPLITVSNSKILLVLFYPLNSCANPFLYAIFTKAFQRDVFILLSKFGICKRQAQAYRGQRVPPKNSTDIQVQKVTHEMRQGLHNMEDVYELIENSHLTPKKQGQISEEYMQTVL
How it was run: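 TSHR-HEK293 cells; 70 uM RO 20-1724 PDE inhibitor; compound + EC80 TSH (4 nM final); anti-cAMP cryptate antibody/cAMP-d2 in lysis buffer, 30 min RT; HTRF 665/620 nm read.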

Row | SMILES | activity, negative = inhibition
30 | Cc1ccc(S(=O)(=O)N[C@@H](Cc2ccccc2)C(=O)CCl)cc1 | -1.98%
31 | CCN1CCCC1CNC(=O)c1cc(S(N)(=O)=O)ccc1OC (configuration not stated) | -1.84%
32 | O=C(O)C1CCCN(CCC=C(c2ccccc2)c2ccccc2)C1 (configuration not stated) | -0.172%
33 | CCN(CC)CC#CCOC(=O)C(O)(c1ccccc1)C1CCCCC1 (configuration not stated) | -0.438%
34 | OCc1ccc(-c2nn(Cc3ccccc3)c3ccccc23)o1 | -1.66%
35 | CC(=O)[C@H]1CC[C@H]2[C@@H]3CCC4=CC(=O)CC[C@]4(C)[C@H]3CC[C@]12C | 0.0313%
36 | CCCCS(=N)(=O)CCC(N)C(=O)O (configuration not stated) | -0.339%
37 | NC(=O)c1cccc(N)c1 | -0.852%
38 | Nc1nc(N)c2nc(CNc3ccc(C(=O)NC(CCC(=O)O)C(=O)O)cc3)cnc2n1 (configuration not stated) | -0.274%
39 | CC(C)NCC(O)c1ccc(NS(C)(=O)=O)cc1 (configuration not stated) | -1.18%
40 | COc1cc2ncnc(Nc3cccc(Cl)c3)c2cc1OC | -1.17%

molecular target: D(1A) dopamine receptor (Homo sapiens) (UniProt P21728); experiment: HTS Assay for Allosteric Agonists of the Human D1 Dopamine Receptor: Primary Screen for Agonists (AID 488981); conditions: Inducible HEK293 T-REx D1 cells, calcium-flux fluorescence, 180 s kinetic; series mostly up to 41.8 µM; activation: at the top concentration
Sequence (P21728 whole entry, looked up): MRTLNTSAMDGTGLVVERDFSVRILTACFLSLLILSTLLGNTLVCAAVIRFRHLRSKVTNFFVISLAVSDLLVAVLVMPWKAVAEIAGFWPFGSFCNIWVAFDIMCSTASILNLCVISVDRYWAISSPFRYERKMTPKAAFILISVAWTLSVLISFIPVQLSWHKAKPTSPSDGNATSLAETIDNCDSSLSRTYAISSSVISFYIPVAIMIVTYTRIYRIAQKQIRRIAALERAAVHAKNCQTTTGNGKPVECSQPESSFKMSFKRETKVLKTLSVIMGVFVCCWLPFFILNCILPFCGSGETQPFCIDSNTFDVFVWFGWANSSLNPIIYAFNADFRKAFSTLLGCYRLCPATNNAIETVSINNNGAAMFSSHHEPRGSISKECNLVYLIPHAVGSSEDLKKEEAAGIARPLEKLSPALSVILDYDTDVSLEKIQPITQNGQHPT
How it was run: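 Calcium flux in an inducible, force-coupled HEK293 Trex D1 line (overnight at 30 C): agonist mode is the 180 s kinetic read after compound; potentiator mode is the following 180 s read after dopamine at EC20.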

Row | SMILES | activation
41 | Cc1ccc(S(=O)(=O)N[C@@H](Cc2ccccc2)C(=O)CCl)cc1 | 3.38%
42 | CCN1CCCC1CNC(=O)c1cc(S(N)(=O)=O)ccc1OC (configuration not stated) | -0.582%
43 | CC1CC2C3CCC4=CC(=O)C=C[C@]4(C)[C@@]3(F)[C@@H](O)C[C@]2(C)[C@@]1(O)C(=O)CO (some centres not stated) | -1.22%
44 | O=C(O)C1CCCN(CCC=C(c2ccccc2)c2ccccc2)C1 (configuration not stated) | 1%
45 | CCN(CC)CC#CCOC(=O)C(O)(c1ccccc1)C1CCCCC1 (configuration not stated) | 5.08%
46 | OCc1ccc(-c2nn(Cc3ccccc3)c3ccccc23)o1 | 0.846%
47 | CC(=O)[C@H]1CC[C@H]2[C@@H]3CCC4=CC(=O)CC[C@]4(C)[C@H]3CC[C@]12C | 10.6%
48 | CCCCS(=N)(=O)CCC(N)C(=O)O (configuration not stated) | -1.27%
49 | CC1=C(C(=O)O)N2C(=O)[C@@H](NC(=O)C(N)c3ccccc3)[C@H]2SC1 (some centres not stated) | -0.317%
50 | NC(=O)c1cccc(N)c1 | -0.529%
51 | Nc1nc(N)c2nc(CNc3ccc(C(=O)NC(CCC(=O)O)C(=O)O)cc3)cnc2n1 (configuration not stated) | 0.74%
52 | COc1cc2nc(N3CCCN(C)CC3)nc(NC3CCN(Cc4ccccc4)CC3)c2cc1OC | -0.582%
53 | N[C@@H](Cc1ccc(O)c(O)c1)C(=O)O | -0.37%
54 | CC(C)NCC(O)c1ccc(NS(C)(=O)=O)cc1 (configuration not stated) | 1.27%
55 | COc1cc2ncnc(Nc3cccc(Cl)c3)c2cc1OC | -1.48%
56 | NC(=O)c1ccc2[nH]ccc2c1 | -0.264%
57 | CCN(CC)CCn1c(=O)c(Cc2ccc(OC)cc2)nc2ccccc21 | 1.96%
